Shown are actives, neighbours in structure and some others; about 3.9% of the full set was active somewhere.
BoNT A protease: inhibitors of Botulinum neurotoxin A light chain protease; inhibition, % at 10 µM; AID 588499; multiplex microsphere protease substrate cleavage, flow cytometry; hit rate 0.17% among 360,000
BoNT F protease: blocks Botulinum neurotoxin F light chain protease. hit rate 0.22% among 360,000. inhibition, % at 10 µM. Multiplex microsphere protease cleavage assay, flow cytometry; in the data active means inhibition above about 35%, passing the limit was not always enough; inconclusive means no clear call, values can overlap the other calls
Anthrax LF inh2: anthrax lethal factor protease inhibition | AID 588501 | hit rate 0.12% among 360,000 | multiplex microsphere protease cleavage assay, LF | inhibition, % at 10 µM | P15917
Target sequence (P15917 whole entry, looked up): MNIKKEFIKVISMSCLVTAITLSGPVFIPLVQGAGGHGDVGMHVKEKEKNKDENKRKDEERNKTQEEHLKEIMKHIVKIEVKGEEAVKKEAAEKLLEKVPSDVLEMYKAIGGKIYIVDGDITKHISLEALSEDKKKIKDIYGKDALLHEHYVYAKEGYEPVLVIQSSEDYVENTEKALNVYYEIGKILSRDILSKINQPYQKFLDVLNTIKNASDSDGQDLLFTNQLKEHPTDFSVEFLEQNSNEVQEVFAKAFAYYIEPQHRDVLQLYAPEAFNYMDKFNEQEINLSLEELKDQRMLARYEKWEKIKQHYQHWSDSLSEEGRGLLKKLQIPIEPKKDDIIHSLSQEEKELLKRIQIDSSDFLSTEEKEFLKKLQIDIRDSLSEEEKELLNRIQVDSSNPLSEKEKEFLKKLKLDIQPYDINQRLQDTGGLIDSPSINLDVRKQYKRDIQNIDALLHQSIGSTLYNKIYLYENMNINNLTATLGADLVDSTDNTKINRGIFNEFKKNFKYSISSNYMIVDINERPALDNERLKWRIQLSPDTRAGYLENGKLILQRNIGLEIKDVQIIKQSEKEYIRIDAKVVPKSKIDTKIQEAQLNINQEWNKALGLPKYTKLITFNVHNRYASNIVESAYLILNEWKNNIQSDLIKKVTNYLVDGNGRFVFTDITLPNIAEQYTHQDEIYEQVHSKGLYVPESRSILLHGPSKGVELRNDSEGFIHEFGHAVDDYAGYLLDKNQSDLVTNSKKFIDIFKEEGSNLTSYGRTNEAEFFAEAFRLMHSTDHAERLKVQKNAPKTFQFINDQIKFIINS
CCHFV vOTU inh: CCHFV vOTU protease inhibition. Pep-AMC fluorescence. inhibition, % at 11.5 µM. hit rate 0.55% among 370,000. AID 651958; in the data active means inhibition above about 30%
SARS 3CLpro inh: SARS-CoV 3CLpro protease inhibition; P0C6X7; recombinant SARS-CoV 3CLpro, quenched FRET peptide cleavage; inhibition, % at 6 µM; hit rate 0.14% among 290,000; in the data active means inhibition above about 12%
Bead autofluor: compound fluorescence in toxin protease inhibitor counterscreen; AID 624483; hit rate 3.1% among 360,000; compound autofluorescence counterscreen, microsphere flow cytometry; stronger effect = higher value; fluorescence intensity (no concentration beside the values); in the data active means fluorescence intensity above about 16000; inconclusive means no clear call, values can overlap the other calls
Of the large screens only hits and unclear results are named; the others gave an inactive call. Unless noted, no stated cut-off is given here; in the data, active means inhibition above about 30%; inconclusive means no clear call, values can overlap the other calls; inactive means below that.

Cc1ccc(-c2nc3cc(C)ccc3o2)cc1	none
Cc1nnc(-c2cnn(C)c2N)n1Cc1ccccc1	none
C#CCCCN([C@@H](CC(C)C)C(=O)OC)S(=O)(=O)c1ccc(F)cc1Br	none (no result: BoNT A protease, BoNT F protease, Anthrax LF inh2, SARS 3CLpro inh, Bead autofluor)
C=CCN1[C@H](Cc2ccccc2)COc2cccc(N3CCCC3)c2S1(=O)=O	none (no result: BoNT A protease, BoNT F protease, Anthrax LF inh2, SARS 3CLpro inh, Bead autofluor)
Cc1ccc(NC(=O)CCC(=O)OCC(=O)c2ccc(Oc3ccc([N+](=O)[O-])cc3)cc2)c(C)c1	Bead autofluor 17075
NCc1cccc(-n2cccn2)c1	BoNT A protease inconclusive, Bead autofluor 21167
CSc1nc2sc3c(c2c(=O)n1C1CCCCC1)CCN(C)C3	none
CCC(=O)N1CCc2cc(Br)c(S(=O)(=O)NCCCN(CC)Cc3ccccc3)cc21	none (no result: BoNT A protease, BoNT F protease, Anthrax LF inh2, SARS 3CLpro inh, Bead autofluor)
COc1ccc(C2CCC3(CCC(=O)N3CCO)CC2)cc1 (centres undefined)	none (no result: BoNT A protease, BoNT F protease, Anthrax LF inh2, SARS 3CLpro inh, Bead autofluor)
CCOc1ccccc1NC(=S)NCc1ccco1	Bead autofluor 22578
C=CCN1C(=O)C2(/C(=C(\O)c3ccc4c(c3)OCCO4)C(=O)C(=O)N2CCCOC)c2ccccc21 (centres undefined)	Bead autofluor 23166 (no result: CCHFV vOTU inh)
CCN(CC)c1ccc(/C=N/Nc2ccccc2)c(O)c1	Bead autofluor 22767 (no result: CCHFV vOTU inh)
Cc1nc(-c2ccccc2)cc(N2CCCC2)n1	BoNT A protease inconclusive, Bead autofluor 23051
CCCC(NS(=O)(=O)c1ccc(Br)cc1)C(=O)O (centres undefined)	Bead autofluor 25446
COc1cccc(-c2nc(NC(C)C)c3ccccc3n2)c1O	Bead autofluor 24838
Cc1ccnc(-n2c(-c3ccccc3)nc3ccccc3c2=O)c1	Bead autofluor 19731
COC(=O)C1CN(Cc2cn(Cc3ccccc3)nn2)CCS(=O)(=O)N1Cc1ccc(OC)cc1 (centres undefined)	none (no result: BoNT A protease, BoNT F protease, Anthrax LF inh2, SARS 3CLpro inh, Bead autofluor)
Cc1ccc2[nH]c(=O)c(NC(N)=S)nc2c1	Bead autofluor 20753
Cc1nnc(-c2cnn(-c3ccccc3)c2N)n1Cc1ccc(F)cc1	BoNT A protease inconclusive, Bead autofluor 19393
CCC(=NCCCN1CCOCC1)c1c(O)n(Cc2ccccc2)c(=O)[nH]c1=O	Bead autofluor 19516
COc1ccc(CNc2nc3c(c(=O)n(Cc4ccc(F)cc4)c(=O)n3C)n2C)cc1	BoNT A protease inconclusive, Bead autofluor 21752
COC(=O)C1=C(C)C(c2cccs2)NC(=O)N1C (centres undefined)	BoNT A protease inconclusive, Bead autofluor 16502
CCn1c(-c2cc3c(C(F)(F)F)nn(C)c3s2)n[nH]c1=S	Bead autofluor 16651
Cn1c(=O)c2c(nc(CN3CCN(c4ccccc4)CC3)n2Cc2c(F)cccc2Cl)n(C)c1=O	BoNT A protease inconclusive, Bead autofluor 22170
COc1ccc(-n2c(=O)c3ccccc3n(CC(=O)NC3CCCC3)c2=O)c(OC)c1	Bead autofluor 21567
O=C(CCC(=O)N1CCN(C2c3ccccc3-c3ccccc32)CC1)Nc1nnc(C(F)(F)F)s1	none (no result: BoNT A protease, BoNT F protease, Anthrax LF inh2, SARS 3CLpro inh, Bead autofluor)
COc1ccc(NC(=O)C(=O)Nc2cccc3cccnc23)cc1OC	none
CC(=O)c1cc(-c2cnn(Cc3ccccc3)c2)c(=O)n2c1CCC2	none (no result: BoNT A protease, BoNT F protease, Anthrax LF inh2, SARS 3CLpro inh, Bead autofluor)
CC(=O)Cn1c2ccccc2n2nc(CCC(=O)O)c(=O)nc12	none
O=C(NC1CCCCC1)c1ccc(S(=O)(=O)N2CCCC2)cc1	BoNT A protease inconclusive, Bead autofluor 16946
Cc1occc1-c1nnc(SCc2nc3ccccc3c(=O)n2CC#N)n1C	Bead autofluor 23590
COC(=O)c1cc2c(c3c4cc(OC)ccc4n(S(=O)(=O)c4ccc(OC)cc4)c13)C(=O)N(Cc1ccc(C(F)(F)F)cc1)C2	none (no result: BoNT A protease, BoNT F protease, Anthrax LF inh2, SARS 3CLpro inh, Bead autofluor)
C[C@@H]1ON(C)[C@H]2C[C@H]3c4[nH]c5c(-c6ccc7c(c6)OCO7)cccc5c4CCN3C[C@@H]12	none (no result: BoNT A protease, BoNT F protease, Anthrax LF inh2, SARS 3CLpro inh, Bead autofluor)
CC(C)CC(=O)N1CCN(Cc2ccccc2Cl)CC1	none
O=S(=O)(c1ccc(NC(=S)N/N=C/c2ccc(Oc3ccccc3)cc2)cc1)N1CCOCC1	none
CC(C)(C)S(=O)(=O)N1C[C@H]2CC(=O)C(CCO)=C2[C@@H]1CCO	none (no result: BoNT A protease, BoNT F protease, Anthrax LF inh2, SARS 3CLpro inh, Bead autofluor)
O=C1Nc2ccccc2/C1=C/c1ccccc1F	none
Cc1ccccc1CN1CCCNC1=O	none
Cc1csc(NC(=O)c2nc(-c3ccccc3)n(-c3ccccc3)n2)n1	Bead autofluor 22922
